# This is a sample that favours compounds with a hit; in the whole collection about 3.5% have one here.
# GPR151 activ: activators of human GPR151, primary screen, cell-based, PathHunter beta-arrestin, luminescence | G-protein coupled receptor 151 (Homo sapiens), Q8TDV0 | PathHunter beta-arrestin GPR151 cells | activation, % at 11.2 µM | 650,000 compounds, 1% hits | AID 1508602, 2020; in the data active = activation above about 4.9%
# FBW7 activator: FBW7 E3 ligase activators, primary screen, biochemical, AlphaScreen, human; F-box/WD repeat-containing protein 7 (Homo sapiens), Q969H0; AlphaScreen FBW7–phospho-cyclin E peptide binding, activator screen; normalized activity (activation), % at 26.1 µM; 650,000 compounds, 0.13% hits; AID 1259310, 2017; in the data active = normalized activity above about 1.9%;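 also: purified mutant Fbw7 with reduced substrate affinity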
# Target sequence (Q969H0 whole entry, looked up): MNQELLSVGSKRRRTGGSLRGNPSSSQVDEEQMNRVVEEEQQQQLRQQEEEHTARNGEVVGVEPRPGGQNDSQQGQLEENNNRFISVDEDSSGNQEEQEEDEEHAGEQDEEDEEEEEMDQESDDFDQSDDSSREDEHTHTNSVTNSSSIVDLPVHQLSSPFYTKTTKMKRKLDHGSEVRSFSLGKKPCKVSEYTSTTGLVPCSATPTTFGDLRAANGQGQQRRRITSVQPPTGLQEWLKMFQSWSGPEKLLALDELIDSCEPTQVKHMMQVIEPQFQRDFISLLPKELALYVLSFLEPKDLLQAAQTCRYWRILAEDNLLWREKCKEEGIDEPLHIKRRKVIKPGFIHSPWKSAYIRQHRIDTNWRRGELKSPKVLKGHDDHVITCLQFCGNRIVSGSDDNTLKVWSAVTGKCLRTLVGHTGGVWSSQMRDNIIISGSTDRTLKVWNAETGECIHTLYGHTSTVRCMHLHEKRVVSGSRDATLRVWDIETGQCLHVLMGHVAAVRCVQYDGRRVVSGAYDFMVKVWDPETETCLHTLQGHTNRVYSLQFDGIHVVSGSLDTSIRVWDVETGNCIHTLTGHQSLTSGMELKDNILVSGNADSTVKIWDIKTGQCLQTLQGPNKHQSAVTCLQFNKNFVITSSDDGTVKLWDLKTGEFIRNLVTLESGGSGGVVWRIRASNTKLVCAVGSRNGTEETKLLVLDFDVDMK
# TEAD-YAP inh: TEAD-YAP interaction inhibition, primary screen, TEAD-YAP interaction inhibitor project, luminescence, HEK-TIYL cells | TEAD-Gal4/YAP UAS-luciferase luminescence | inhibition, % at 9.12 µM | 640,000 compounds, 1.4% hits | AID 1259422, 2018; in the data active = inhibition above about 32%
# MITF inh: MITF inhibitors, primary screen, biochemical, AlphaScreen, human; AlphaScreen MITF homodimerization, bead proximity signal; inhibition, % at 2.6 µM; 650,000 compounds, 0.91% hits; AID 1259374, 2018; in the data active = inhibition above about 50%
# GPR151 confirm: GPR151 activators, triplicate retest, confirmation, cell-based, PathHunter beta-arrestin, luminescence; shares compounds with GPR151 activ; GPR151 PathHunter beta-arrestin cells, 90 min; % of EA-reagent control over plate median; activation, % at 11.2 µM; 6,700 tested, under 10 active;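 active = mean percent activation across replicates above the confirmation screen cutoff of 4.91%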
# GPR119 ag: GPR119 activators in beta-arrestin cells, counter-screen for GPR151 activator project, cell-based, PathHunter beta-arrestin, luminescence, triplicate. shares compounds with GPR151 activ. 90 min; 0 = compound-well median, 100 = enzyme-acceptor control. AID 1508611, 2020. activation, % at 11.2 µM. 6,700 compounds, 0.3% hits;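 active = mean percent activation in the counterscreen above 29.09%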;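 also: counterscreen on off-target GPR119 to flag nonselective hits from the GPR151 activator screen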
# A number is an active result; . = inactive; / = no result shown.
SMILES,GPR151 activ,FBW7 activator,TEAD-YAP inh,MITF inh,GPR151 confirm,GPR119 ag
COc1ccc(C2CC(c3ccccc3)=NN2C(=O)CSc2cccc[n+]2[O-])cc1 (centres undefined),5.0,.,.,.,.,.
O=C(c1ccc2ccccc2n1)N1C[C@@H]2C[C@H]1C(=O)N2c1ccc2c(c1)OCO2,.,.,.,.,/,/
CCOC(=O)Cn1c(=NC(=O)c2cc(=O)c3ccccc3o2)sc2cc(F)ccc21,5.1,.,.,.,.,.
O=C1c2ccccc2C(=O)N1c1ccc(N2C(=O)c3ccccc3C2=O)c(Cl)c1,.,.,.,.,/,/
O=Cc1ccc(OCCCCOc2ccc(C=O)cc2)cc1,.,.,.,.,/,/
O=C(CSc1ncccc1-c1nc2ccccc2[nH]1)NCc1ccco1,.,.,.,.,/,/
COC(=O)c1ccc(CO/N=C(\N)c2nonc2N)cc1,.,.,.,.,/,/
CC(=O)Nc1ccc2c(c1)nc(CN1CCN(C(C)=O)CC1)n2C,.,.,.,.,/,/
O=C(NC(c1ccccc1)c1ccccn1)C1CCN(C(=O)Oc2ccccc2)CC1 (centres undefined),.,.,.,.,/,/
Cc1cc(C)cc(-n2c(C)cc(/C=C3\SC(=Nc4ccc(Cl)cc4)NC3=O)c2C)c1,.,.,.,.,/,/
O=C(Cn1[nH]c(=O)c2ccccc2c1=O)Nc1cccnc1,19,.,.,.,.,.
Cc1cc(N2CCC(C)CC2)nc2ccc(N)cc12,7.4,.,.,.,.,.
COc1ccccc1NC(=O)c1ccc(NC(=O)COC(=O)c2ccc(O)cc2)cc1,5.4,.,.,.,.,.
COc1ccc(C2=NN(C(=O)c3cc(OC)c(OC)c(OC)c3)C(c3ccc(OC)c(OC)c3)C2)cc1OC (centres undefined),.,.,.,.,/,/
CCC(C)C(NC(=O)c1ccccc1NC(=O)c1ccccc1)C(=O)N1CCOCC1 (centres undefined),9.8,.,.,.,.,.
COc1ccc(N2C(=O)CC(NCCNC(=O)c3ccc(Cl)cc3)C2=O)cc1 (centres undefined),17.8,.,.,.,.,.
CC(=O)Cn1nnc(-c2ccccc2)n1,.,.,.,.,/,/
Cc1c(Cl)cccc1NC(=O)CSCC(=O)Nc1ccc(Br)cc1,6.4,.,.,.,.,.
O=C(Cc1ccc(F)cc1)NCC(c1ccsc1)N1CCCCCC1 (centres undefined),6.9,.,.,.,.,.
CCS(=O)(=O)N1CCC(c2[nH]ncc2-c2cc(C)no2)CC1,5.9,.,.,.,.,.
Cc1cc(C(=O)Nc2cc(Cl)ccc2O)on1,10,.,.,.,.,.
O=C1NC(=Nc2ccc(O)cc2)S/C1=C/c1ccccc1,.,.,.,.,/,/
CCCCNCCOCCOc1cccc(C(C)C)c1,.,.,.,.,/,/
COc1ccccc1C(=O)Nc1ccc2nc(SCC(=O)Nc3ccccc3F)sc2c1,.,.,.,.,/,/
O=C(c1cc2nc(-c3ccccc3)cc(C(F)(F)F)n2n1)N1CCCc2ccccc21,.,.,.,.,/,/
SMILES,GPR151 activ,FBW7 activator,TEAD-YAP inh,MITF inh,GPR151 confirm,GPR119 ag
CCOc1cc(/C=N/NC(=O)Cn2nnc(-c3ccccc3)n2)ccc1O,.,.,.,.,/,/
C=CCN1C(=O)c2oc3ccccc3c(=O)c2C1c1ccccc1 (centres undefined),6.4,.,.,.,.,.
O=C(CCN1C(=O)c2ccccc2S1(=O)=O)Nc1ccc(C(=O)O)cc1,7.6,.,.,.,.,.
COc1ccc(NC(=O)CS(=O)CC(=O)NC2CC2)cc1 (centres undefined),.,.,.,.,/,/
O=C(NCCCNc1ccc([N+](=O)[O-])cc1)c1ccc(F)cc1,5.7,.,.,.,.,.
Cc1nc(C)n(-c2ccc(Nc3nccc(-c4ccccc4-c4ccccc4)n3)cc2)n1,.,.,.,.,/,/
CCc1c(C)nc(SCCc2ccccc2)[nH]c1=O,5.4,.,.,.,.,.
COC(=O)c1ccc2c(c1)C(=O)/C(=C/c1cccc(OC)c1)O2,.,.,.,.,/,/
Cc1ccc(-n2c(=S)sc3c(=O)n(-c4ccc(F)cc4)c(SCC#N)nc32)c(C)c1,6.3,.,.,.,.,.
c1ccc(C2(c3ccccc3)OC(c3cccs3)Oc3ccccc32)cc1 (centres undefined),.,.,.,.,/,/
CN(Cc1ccccc1)C(=O)c1ccc(N2CC3CC(C2)c2cccc(=O)n2C3)c(NS(=O)(=O)CC23CCC(CC2=O)C3(C)C)c1 (centres undefined),.,.,.,.,/,/
COCCC(=O)Nc1ccc2c(c1)CN(Cc1cc(CC(C)C)n[nH]1)CC2,.,.,.,.,/,/
CC(=O)Nc1ccc(Nc2nc(NC3CCC(O)CC3)nc3c2ncn3C(C)C)cc1 (centres undefined),.,.,.,.,/,/
CCCC(c1nnnn1CCOC)N1CCN(c2cccc(C(F)(F)F)c2)CC1 (centres undefined),5.4,.,.,.,.,.
COc1ccc(O)c(C2=Nc3ccccc3N=C(c3cccc(Br)c3)C2)c1,5.5,.,.,.,.,.
Cc1csc(NC(=O)CSc2nc(-c3ccco3)nc3c2c(=O)n(C)c(=O)n3C)n1,6.6,.,.,.,.,.
CC(=O)n1c(SCC(=O)Nc2ccc(C(C)C)cc2)nc2ccccc21,6.8,.,.,.,.,.
CC(=O)c1ccc(NC2=C(N3CCCCC3)C(=O)c3ccccc3C2=O)cc1,.,.,.,.,/,/
COc1ccc(-c2nc(NCCOc3ccccc3)c3ncn(Cc4ccc(C(F)(F)F)cc4)c3n2)cc1,4.9,.,.,.,.,.
COc1cccc(NS(=O)(=O)c2cc(C(=O)N3CCN(c4ccc(F)cc4)CC3)ccc2NCCc2ccc(OC)c(OC)c2)c1,.,.,.,.,/,/
CC(C)NC(=O)c1cccc(NC(=O)Nc2ccc(-c3cn[nH]c3)cc2OCCN(C)C)c1,5.3,.,.,.,.,.
O=[N+]([O-])c1ccccc1S(=O)(=O)Nc1ccc(Br)c(Cl)c1,.,.,.,.,/,/
COc1cc(C=O)ccc1Oc1ncccc1[N+](=O)[O-],8.0,.,.,.,.,.
O=C(O)COc1ccc(C2C3=C(CCCC3=O)OC3=C2C(=O)CCC3)cc1,6.2,.,.,.,.,.
COc1ccc(C(=O)N2CCN(C(=O)c3cccnc3)CC2)cc1,.,.,.,.,/,/
Cc1sc(NC(=O)/C=C\C(=O)O)nc1-c1ccccc1,6.9,.,.,.,.,.
CCOC(=O)c1c(N)sc2c1CCN(C)C2,.,.,.,.,/,/
COc1ccccc1CNS(=O)(=O)c1ccc(F)cc1,.,.,.,.,/,/

# Assay outcomes as filed in PubChem.
